{
  "source": "PubChem BioAssay (EPA / NIEHS)",
  "note": "Activity calls are given as the source filed them. Rule for the calls: active = hit-call score of the fitted dose curve at least 0.9, where 1 is the maximum; inactive = score below 0.9.",
  "data": [
    {"read-out": "Monocyte Chemoattractant Protein-1 (MCP1), CCL2 (gene 6347)", "assay": "BSK_4H_MCP1: BioMAP Diversity Plus: 4H Assay for Monocyte Chemoattractant Protein-1 (MCP1) Biomarker Activity (AID 2283018)", "settings": "primary human endothelial cells (HUVEC); actives raise or lower the signal", "method": "BSK_4H is a cell-based, multiplexed-readout assay that uses umbilical vein endothelium, a human vascular primary cell, with measurements taken at 24 hours after chemical dosing in a 96-well plate.BSK_4H_MCP1 is an assay component measured in the BSK_4H assay. It measures MCP-1 antibody related to regulation of gene expression using ELISA technology.Data from the assay component BSK_4H_MCP1 was analyzed into 1 assay endpoint. This assay endpoint, BSK_4H_MCP1, was analyzed with bidirectional fitting relative to DMSO as the negative control and baseline of activity. Using a type of binding reporter, gain or loss-of-signal activity can be used to understand changes in the signaling as they relate to the gene CCL2. Furthermore, this assay endpoint can be referred to as a primary readout, because this assay has produced multiple assay endpoints where this one serves a signaling function. To generalize the intended target to other relatable targets, this assay endpoint is annotated to the cytokine intended target family, where the subfamily is chemotactic factor.\nThe levels of cell surface (or secreted, indicated by the prefix \"s\") biomarker endpoints were measured by ELISA. Overt cytotoxicity to cells in confluent adherent cultures (all systems other than the BT system) was assessed by measuring total protein levels using sulforhodamine B (SRB) staining in parallel cultures at the time of biomarker measurements, indicated as SRB endpoints. For proliferation assays for adherent cell types, individual cell types are cultured at sub-confluence and relative cell numbers quantified by SRB staining at time points optimized for each system (48 h: 3C and CASM3C systems; 72 h: BT and HDF3CGF systems; 96 h: SAg system). SRB was performed by staining cells with 0.1% SRB after fixation with 10% TCA and reading wells at 560 nm.Viability and proliferation of PBMC (T cells) was quantified by Alamar Blue reduction for the SAg and BT systems. For PBMC viability (referred to as PBMC Cytotoxicity within the assay endpoint names), cells were plated (75,000/well in a 96-well plate) and then chemical samples added for 1 h before addition of activators, SEB and TSST-1 (20 ng/mL final concentration each). Cells were incubated for 90 h. Then, Alamar Blue (20 uL/well) (Invitrogen, Cat DAL1100) was added for 6 h, and the plates were read with a fluorescence microplate reader at 546/580 nm (excitation/emission). For PBMC proliferation, cells were plated and activated as above but incubated for only 16 h prior to addition of Alamar Blue. Plates were read after 6 h.", "values": [
      {"smiles": "C[Si](Cn1cncn1)(c1ccc(F)cc1)c1ccc(F)cc1", "outcome": "inactive"},
      {"smiles": "CCC(=NOC/C=C/Cl)C1=C(O)CC(C2CCOCC2)CC1=O", "note": "(stereo not given)", "outcome": "inactive"},
      {"smiles": "Cc1cc(C2CC2)nc(Nc2ccccc2)n1", "AC50": "17.8 µM (active)"},
      {"smiles": "CCc1cnc(C2=NC(C)(C(C)C)C(=O)N2)c(C(=O)O)c1", "note": "(stereo not given)", "outcome": "inactive"},
      {"smiles": "C=C(C)[C@H]1Cc2c(ccc3c2O[C@@H]2COc4cc(OC)c(OC)cc4[C@@H]2C3=O)O1", "AC50": "29.3 µM (active)"},
      {"smiles": "CCOC(=O)CC(SP(=O)(OC)OC)C(=O)OCC", "note": "(stereo not given)", "outcome": "inactive"},
      {"smiles": "COP(=O)(OC)SCn1c(=O)oc2cc(Cl)cnc21", "outcome": "inactive"},
      {"smiles": "Cc1nn(-c2cc(NS(C)(=O)=O)c(Cl)cc2Cl)c(=O)n1C(F)F", "outcome": "inactive"},
      {"smiles": "CC(COc1ccc(Oc2ccccc2)cc1)Oc1ccccn1", "note": "(stereo not given)", "outcome": "inactive"},
      {"smiles": "CCNc1nc(Cl)nc(NC(C)(C)C#N)n1", "outcome": "inactive"},
      {"smiles": "O=c1ccc(=O)[nH][nH]1", "outcome": "inactive"},
      {"smiles": "CC1(C(=O)Nc2ccc(O)c(Cl)c2Cl)CCCCC1", "outcome": "inactive"},
      {"smiles": "C[N+]1(C)CCCCC1", "outcome": "inactive"},
      {"smiles": "CN1COCN(Cc2cnc(Cl)s2)C1=N[N+](=O)[O-]", "outcome": "inactive"},
      {"smiles": "CNC(=O)Oc1cccc2c1OC(C)(C)O2", "outcome": "inactive"},
      {"smiles": "CNC(=O)ON=C(C)SC", "outcome": "inactive"},
      {"smiles": "CNc1cnn(-c2cccc(C(F)(F)F)c2)c(=O)c1Cl", "outcome": "inactive"},
      {"smiles": "CC(C)[C@H](C(=O)O[C@H](C#N)c1cccc(Oc2ccccc2)c1)c1ccc(Cl)cc1", "outcome": "inactive"},
      {"smiles": "CCCSP(=O)(OCC)SCCC", "outcome": "inactive"},
      {"smiles": "C#CC(C)(C)NC(=O)c1cc(Cl)cc(Cl)c1", "outcome": "inactive"},
      {"smiles": "CCOP(=O)(OCC)Oc1cc(C)nc(C(C)C)n1", "outcome": "inactive"},
      {"smiles": "CCOP(=S)(OCC)Oc1cc(C)nc(C(C)C)n1", "outcome": "inactive"},
      {"smiles": "CCOP(=S)(Oc1cnc(C(C)(C)C)nc1)OC(C)C", "note": "(stereo not given)", "AC50": "33.4 µM (active)"},
      {"smiles": "CCOC(=O)COc1cc(-c2nn(C)c(OC(F)F)c2Cl)c(F)cc1Cl", "AC50": "10.1 µM (active)"},
      {"smiles": "CC(C)N(C(=O)SCC(Cl)=C(Cl)Cl)C(C)C", "AC50": "32.2 µM (active)"},
      {"smiles": "COP(=O)(OC)C(O)C(Cl)(Cl)Cl", "note": "(stereo not given)", "outcome": "inactive"},
      {"smiles": "C#CCC1=C(C)C(OC(=O)C2C(C=C(C)C)C2(C)C)CC1=O", "note": "(stereo not given)", "AC50": "20.6 µM (active)"},
      {"smiles": "CC1=NNC(=O)N(/N=C/c2cccnc2)C1", "outcome": "inactive"},
      {"smiles": "Nc1nc(N)nc(NC2CC2)n1", "outcome": "inactive"},
      {"smiles": "COP(=O)(NC(C)=O)SC", "note": "(stereo not given)", "outcome": "inactive"},
      {"smiles": "CCCSP(=O)(OCC)Oc1ccc(Br)cc1Cl", "note": "(stereo not given)", "AC50": "28.9 µM (active)"},
      {"smiles": "CCCCN(CC)c1c([N+](=O)[O-])cc(C(F)(F)F)cc1[N+](=O)[O-]", "outcome": "inactive"},
      {"smiles": "CCOP(=O)(SC(C)CC)N1CCSC1=O", "note": "(stereo not given)", "outcome": "inactive"},
      {"smiles": "CCOP(=S)(OCC)Oc1ccc2c(C)c(Cl)c(=O)oc2c1", "outcome": "inactive"},
      {"smiles": "CCCCSP(=O)(SCCCC)SCCCC", "AC50": "16.7 µM (active)"},
      {"smiles": "FC(F)C(F)(F)OCC(Cn1cncn1)c1ccc(Cl)cc1Cl", "note": "(stereo not given)", "AC50": "23.2 µM (active)"},
      {"smiles": "CCCCOC(=O)c1ccccc1C(=O)O", "outcome": "inactive"},
      {"smiles": "CCC(=O)Nc1ccc(Cl)c(Cl)c1", "outcome": "inactive"},
      {"smiles": "CCOP(=O)(NC(C)C)Oc1ccc(SC)c(C)c1", "note": "(stereo not given)", "outcome": "inactive"},
      {"smiles": "CSC1=N[C@@](C)(c2ccccc2)C(=O)N1Nc1ccccc1", "AC50": "27.8 µM (active)"}
    ]}
  ]
}
